Tg IFNy HTS – inhibitors of Toxoplasma gondii growth with IFN-gamma; Toxoplasma gondii growth in IFN-gamma-treated host cells; hits give low values; activity change, negative = inhibition, % (no concentration beside the values); hit rate 3.8% among 69,000; in the data active = activity change below about -70%, passing the limit was not always enough;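 also: host cells are HeLa cells infected with Toxoplasma gondii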
An asterisk follows results filed as active; i = inactive; ! = a repeat was not active. This excerpt belongs to a sample that is enriched for hits.

SMILES	Tg IFNy HTS
COc1ccc(-n2c(=O)c(C(=O)Nc3ccc(C)cc3)c(O)c3cccnc32)cc1	41
Cc1nccc(-c2ccccc2)c1C(=O)N1CCNCC1C(=O)NC1CC1 (configuration not stated)	5
CC(C)(C(N)=O)c1ccc(-c2cc(N)nc3[nH]ccc23)cc1	19
S=C(NCCc1ccccn1)NN1C2CSC1CS2	-84*
Cc1cccc(-c2nc(Cn3nnc(C(=O)NCc4cccc(Br)c4)c3C)c(C)o2)c1	-98*
CC(C)N1CCO[C@H]2CN(C(=O)c3cccn3C)C[C@@H]21	-4
O=C(NCC1CC1)C1CN(Cc2cccs2)CC12CCOCC2 (configuration not stated)	119
COCCn1c(-c2ccc(OC)cc2)cnc1SCC(=O)Nc1ccc(C)c(Cl)c1	-90*
C=CCn1c2ccccc2c2nnc(SCCCC(=O)c3ccc4c(c3)OCCO4)nc21	14
COc1ccc(-c2nc(CNC(=O)c3coc(-c4ccccc4)n3)no2)cc1	-68
Cc1ccc(OC(=O)c2c(-c3ccccc3)nnc3ccccc23)cc1	-106*
Cc1cnn(Cc2nc(-c3ccc(NC(=O)CC4CCCC4)cc3)oc2C)c1	-15
NC(=O)c1csc(-c2cccc3ccnn23)n1	-98*
CCc1noc(C)c1C(=O)N1CCC(O)(CN(C)C)C1 (configuration not stated)	3
Cc1cc(C)c(S(=O)(=O)N2CCc3nc(-c4ccccc4)sc3C2)cc1C	-89*
C[C@]12CC[C@H](O)CC1=CCC1C2CC[C@]2(C)C(n3cnc4ccccc43)=CCC12 (some centres not stated)	-63
O=C(Cn1ncc2c(N3CCN(c4ccccc4)CC3)ncnc21)Nc1cccc(Cl)c1	31
CCOC(=O)c1cccc(NC(=O)N2CCC3(CC2)c2cccn2-c2ccc(C)cc2N3CC)c1	-23
O=C(O)CCSC(=S)N1CCCC1	-6
CCOC(=O)Cn1c(C)cc(=O)c2ccccc21	-9
CNC(=O)[C@H]1C[C@@H]2CN(Cc3cnn(C)c3)C[C@@H]2N1C(C)C	-2
C=CCNC(=O)C1(Cc2ccc(-c3ccccc3F)cc2)CCCNC1 (configuration not stated)	-36
O=C(N/N=C\c1cc([N+](=O)[O-])ccc1N1CCOCC1)c1ccccn1	3
CCn1cc(Cn2ccnc2-c2cc(C#CCO)cs2)cn1	5
O=c1[nH]c2cc3c(cc2cc1CNc1ccc(N2CCCCC2)cc1)CCC3	-99*
SMILES	Tg IFNy HTS
C[C@]12CCC3c4ccc(OC(=O)c5ccccc5)cc4CCC3C1CCC2=O (some centres not stated)	18
O=C(c1cccnc1)N1CCC2(COCc3cnc(N4CCOCC4)nc32)C1 (configuration not stated)	8
CC(=O)Nc1ccc(C(=O)N(CCC(C)C)C2(C(=O)NCc3ccccc3)CCN(C(C)=O)CC2)cc1	1
CCCNc1nc(-c2nnc(-c3cccc(C)c3)o2)nc2ccccc12	-98*
O=C(c1ccc2nc(CO)[nH]c2c1)N1C[C@@H]2[C@@H]3CC[C@@H](C3)[C@@H]2C1	-18
Cc1cccc(CNC2=NCCNC23CCN(S(=O)(=O)c2ccc(Cl)s2)CC3)c1	-8
Oc1c(Cl)cc(Cl)c2cccnc12	-83*
CC(=O)O[C@H]1C(=O)[C@@]2(C)C([C@H](OC(=O)c3ccccc3)[C@]3(O)C[C@H](OC(=O)[C@H](O)[C@@H](NC(=O)c4ccccc4)c4ccccc4)C(C)=C1C3(C)C)[C@]1(OC(C)=O)CO[C@@H]1C[C@@H]2O (some centres not stated)	-79*
CN1CCCC1CCNC(=O)CC(=O)Nc1ccc(F)c(Cl)c1 (configuration not stated)	-47
COc1ccc2c3c(n(C)c2c1)[C@@H](CO)N(C(C)=O)CC31CCN(C(=O)c2cnccn2)CC1	368
O=C(OCc1ccc(Cl)cc1Cl)c1ccc2ccccc2n1	45
O=C(C1CCC1)N1CCc2c([nH]c3ccccc23)C1c1ccc(Cl)cc1 (configuration not stated)	-40
CN(C)CCC=C1c2ccccc2CCc2ccccc21	-75*!
O=C(Nc1c(C(=O)NCc2cccnc2)[nH]c2ccccc12)c1ccc(Cl)cc1	-56
COc1cc2c(Oc3ccc(NC(=O)C4(C(=O)Nc5ccc(F)cc5)CC4)cc3F)ccnc2cc1OCCCN1CCOCC1	-68
CC(C)CC(NC(=O)c1cnnn1-c1ccccc1)c1ncnn1C (configuration not stated)	-24
COc1ccc(-c2nnc(-c3nc(NCc4ccc(OC)cc4OC)c4ccccc4n3)o2)cc1	161
CCCSCCCNc1nc(-c2nnc(-c3ccc(C)cc3)o2)nc2ccccc12	-26
Cc1ccc(C(=O)NCCc2sc(-c3ccc(Cl)cc3)nc2C)cc1C	-12
COc1ccc(OC)c(NC(=O)C(F)(F)F)c1	0
Nc1ncnc2c1ncn2[C@@H]1O[C@H](CO)[C@@H](O)[C@H]1O	14
CO[C@@H]1CC[C@@H]2[C@H]1OCCN2C(=O)N(C)C	51
Cc1cc(C)n(Cc2nc(-c3ccc(NC(=O)COc4ccccc4)cc3)oc2C)n1	-2
CCCS(=O)(=O)N1C[C@H](OCc2csc(C)n2)[C@@H]2COC[C@@H]21	5
CO[C@H]1CCN(C(=O)c2cnoc2C)[C@H]1Cc1ccccc1	47
SMILES	Tg IFNy HTS
COc1cc(CCC(=O)N2CCC3(CC2)Nc2cc(F)ccc2-n2cccc23)cc(OC)c1OC	37
c1ccc2c(N3CCN(Cc4cccc5nccnc45)CC3)ncnc2c1	-17
O=C1SCCc2c1n(Cc1ccccc1)c1ccccc21	23
CCn1c(-c2cc(NC(=O)c3cncc(Br)c3)n[nH]2)cc2ccccc21	-103*
O=C(CCSc1ccc2c(c1)OCCO2)NCc1noc(C2CCC2)n1	-6
Cc1ccc(-c2nc(Cn3nnc(C(=O)NCc4ccc(C(C)C)cc4)c3C)c(C)o2)cc1	-9
O=c1[nH]c2ccccc2c(O)c1-c1nc(-c2ccccc2Cl)no1	33
CCn1c(-c2cc(NC(=O)c3ccncc3)n[nH]2)cc2c(OC)cccc21	-103*
COc1cccc(Cl)c1-c1cccc(-n2cnnc2)c1	0
COc1ccc(-c2ccnc(SC)n2)cc1	-82*
O=C(c1ccc[nH]1)N1Cc2nccn2CC(CN2CCCC2)C1 (configuration not stated)	-6
CCn1ccnc1-c1c(-c2ccccc2)ncn1CCN1CCOC1=O	4
CCCc1nc(CN(CC)C(=O)c2ccc3ncsc3c2)no1	4
CCCCC[C@H](O)/C=C/[C@H]1[C@H](O)CC(=O)[C@@H]1CCCCCCC(=O)O	14
C=CC(=O)N1CCC2(CCC(=O)N2CCN2CCCC2)CC1	-6
Cc1cnc(C(=O)N2CCC3(CC(=O)N(c4cnn(C)c4)C3)C2)cn1 (configuration not stated)	10
COc1cccc(NC(=O)N2CCC3(CC2)Nc2ccccc2-n2cccc23)c1	i
Cc1ccc(NC(=O)CC(=O)NCc2ccc(CN3CCCC3)cc2)cc1	-21
CS(=O)(=O)N1C[C@H]2CCC[C@]2(COCC2CCOCC2)C1	-6
Cc1ccc(-c2nnc(-c3nc(NCCc4cccs4)c4ccccc4n3)o2)cc1	-12
CNC(=O)c1cnn(-c2nc(N)c3ncn([C@@H]4O[C@H](CO)C(O)C4O)c3n2)c1 (some centres not stated)	17

Screens deposited in PubChem BioAssay by Broad Institute.
